# Source: PubChem BioAssay (NCATS)
# Where “and” joins values, the source holds several entries; their conditions need not be identical. Identical values can stand only once. Results filed as inconclusive are left out. Where a call stands in place of a potency, no number is given. Some structures have more than one record in an assay (separate samples or runs), and their calls can disagree. Calls of active or inactive are those of the source. Unless noted, the call rests on the fitted dose curve; in most records, active means well fitted curve in the direction sought with a large enough effect; inconclusive means small, poorly fitted or top-dose-only effect, or another doubt; inactive means no such curve, though single readings can be large; an effect the other way counts as inactive or inconclusive.
# Assays:
# [1] = Cell Viability - HepG2 (AID 433; calls by dose curve;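 further: potency means the concentration at half of the fitted maximal effect; potency for ATP loss meaning cytotoxicity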); conditions: qHTS
# In short: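 Read-out is luciferase-based quantitation of cellular ATP as a measure of viable HepG2 cells after 40 h treatment at 37 °C. Signal decrease is scaled between DMSO-only and 100 uM tamoxifen controls, with AC50 fitted by the Hill equation.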
# [2] = Cell Viability - MRC5 (AID 434; calls by dose curve;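 further: potency means the concentration at half of the fitted maximal effect; potency reflects cytotoxicity seen as loss of intracellular ATP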); conditions: MRC5 lung fibroblast viability, qHTS
# In short: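 qHTS cytotoxicity in human lung fibroblast MRC5 cells; 40 hr treatment, 37 °C; cellular ATP by luciferase luminescence; DMSO = 0%, 100 uM tamoxifen = 100% inhibition; Hill-fit AC50.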
# [3] = target: Mitogen-activated protein kinase 10 (Mus musculus) (UniProt Q61831); test: JNK3 AlphaScreen Assay (AID 530; active means well fitted curve in either direction with a large enough effect, not every such curve was filed as active;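 further: kinase came from lysate of stimulated human HepG2 cells; signal reports phosphorylation of biotinylated GST-cJun 1-79 at Ser73 with 10 µM ATP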); conditions: JNK3 lysate, c-Jun phosphorylation; series mostly up to 57.1 µM
# In short: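 Compound titrations were preincubated 15 minutes at room temperature with substrate, antibody and pre-activated JNK3-containing HepG2 lysate. Reactions were started with 10 uM ATP and stopped with EDTA-containing bead buffer for AlphaScreen detection.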
# [4] = Cell Viability - NIH 3T3 (AID 541); conditions: NIH 3T3 cell viability, qHTS; activity change, negative = cytotoxicity: at 92.2 µM (top of the series); further: nearly all actives have a fitted effect of over 25% in size
# In short: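 Luminescent ATP signal (CellTiter-Glo) served as the viability read-out after NIH 3T3 cells were exposed to compounds over a concentration range for 40 hr at 37 °C. Hill-equation modelling of concentration-response data gave AC50.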
# [5] = Cell Viability - HUV-EC-C (AID 542); conditions: HUV-EC-C endothelial cell viability, qHTS; series mostly up to 92.2 µM; further: nearly all actives have a fitted effect of over 35% in size
# In short: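 qHTS cytotoxicity: HUV-EC-C, 1000 cells/well, 5 hr settle, compound 40 hr 37 °C, CellTiter-Glo, luminescence. AC50 via Hill equation.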
# [6] = Cell Viability - SH-SY5Y (AID 544); conditions: SH-SY5Y neuroblastoma cell viability; viability change, negative = cytotoxic: at 92.2 µM (top of the series); further: nearly all actives have a fitted effect of over 55% in size
# In short: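 Luminescent ATP read-out (CellTiter-Glo) measures loss of viable SH-SY5Y neuroblastoma cells after 40 hr compound exposure at 37 °C. AC50 values derive from standard Hill modelling of qHTS concentration-response data.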
# [7] = Cell Viability - Renal Proximal Tubule (AID 545); conditions: renal proximal tubule cells viability, at 91.7 µM (top of the series); further: nearly all actives have a fitted effect of over 40% in size
# In short: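 Luminescent ATP signal (CellTiter-Glo) served as the viability read-out after 40 hr compound exposure of freshly isolated rat proximal tubule cells at 37 °C. Concentration-dependent ATP loss was fitted with the Hill equation to give AC50.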
# [8] = Cell Viability - Mesenchymal (AID 546); conditions: mesenchymal cells viability, qHTS; series mostly up to 91.7 µM;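 further: cells exposed to compound for 40 hours before reading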
# In short: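 AC50 values reflect the drop in intracellular ATP in a human kidney mesenchymal line derived from normal glomeruli. Treatment lasts 40 hr at 37 °C in complete medium, and the signal comes from CellTiter-Glo luminescence.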
# [9] = Cellular Toxicity (caspase-3) Jurkat (AID 655); conditions: Jurkat caspase-3 activation, luminescence, DMSO = 0%, tamoxifen = 100%; at 92.2 µM (top of the series);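 further: cells exposed to compound for 16 h at 37 °C before reading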
# In short: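 5000 Jurkat cells/well; compound 16 hr, 37 °C; Caspase-Glo 3/7 added, 20 min RT; luminescence read. Norm: DMSO = 0%, tamoxifen 100 uM = 100%. AC50, Hill model.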
# [10] = Cellular Toxicity (caspase-3) HUV-EC-C (AID 656); conditions: HUV-EC-C cells, caspase-3 activation (apoptosis), vehicle = 0, 100 µM tamoxifen = 100%; series mostly up to 92.2 µM
# In short: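 qHTS; HUV-EC-C, 1000 cells/well; 5 hr settle, 16 hr cmpd, 37°C; Caspase-Glo 3/7, 20 min RT; luminescence. Norm: DMSO = 0%, tamoxifen 100 uM = 100%. Hill-fit AC50.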
# [11] = Cellular Toxicity (caspase-3) SHSY5Y (AID 657); conditions: SH-SY5Y caspase-3 activation, DMSO zero, 10 µM staurosporine = 100%; series mostly up to 91.7 µM;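 further: cells exposed to compound for 16 hours at 37 °C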
# In short: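 qHTS, SH-SY5Y, 1500 cells/well, 5 h pre-incubation 37 °C; compound 16 h 37 °C; Caspase-Glo 3/7 1 h RT; luminescence. Norm.: DMSO = 0, 10 uM staurosporine = 100%. Hill fit → AC50.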
# [12] = Cellular Toxicity (caspase-3) BJ (AID 658); conditions: BJ fibroblasts, luminescence, normalized: DMSO 0%, staurosporine 100%; series mostly up to 91.7 µM
# In short: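 Readout: Caspase-Glo 3/7 luminescence increase in BJ cells after 16 hr treatment at 37 °C. Staurosporine and tamoxifen served as positive controls; AC50 values came from Hill modelling of data normalized to DMSO and 10 uM staurosporine.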
# [13] = Cellular Toxicity (caspase-3) MRC-5 (AID 659); conditions: MRC-5 cells, luminescence, normalized: DMSO 0%, 10 µM staurosporine 100%; series mostly up to 91.7 µM
# In short: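 Concentration-dependent caspase 3/7 activation is measured in human normal lung fibroblasts (MRC-5) following 16-hour treatment. AC50 values come from standard Hill-equation modeling of luminescence normalized to DMSO and 10 uM staurosporine.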
# [14] = Cellular Toxicity (caspase-3) SK-N-SH (AID 661); conditions: SK-N-SH caspase-3 activation, qHTS, DMSO as zero, staurosporine as full; series mostly up to 91.7 µM
# In short: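 Human neuroblastoma SK-N-SH, 1500 cells/well, 5 hr pre-incubation, then compound 16 hr, 37 °C. Caspase-Glo 3/7 reagent, 1 hr RT, luminescence. Norm. to DMSO/10 uM staurosporine; Hill-fit AC50.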
# [15] = Cellular Toxicity (caspase-3) H-4-II-E (AID 663); conditions: H-4-II-E rat hepatoma, scaled: DMSO 0%, 100 µM tamoxifen 100%; series mostly up to 92.2 µM;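 further: cells exposed to compound for 16 hr before readout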
# In short: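 Apoptosis induction is scored as increased luminescence from caspase 3/7 substrate cleavage in rat hepatoma H-4-II-E cells exposed to compound for 16 hr. Activity is scaled between DMSO and 100 uM tamoxifen.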
# [16] = Cellular Toxicity (caspase-3) N2a (AID 665); conditions: N2a cells, luminescence, normalized: DMSO 0%, 10 µM staurosporine 100%; at 92.2 µM (top of the series);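 further: compound exposure lasted 16 h at 37 °C before readout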
# In short: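 N2a cells, 1500/well, 5 h settle at 37 °C; cpd 16 h, 37 °C; Caspase-Glo 3/7, 1 h RT; luminescence. Norm: DMSO = 0, 10 uM staurosporine = 100%. AC50, Hill fit.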
# [17] = target: Cytochrome P450 3A4 (Homo sapiens) (UniProt P08684); test: qHTS Assay for Inhibitors and Substrates of Cytochrome P450 3A4 (AID 884); conditions: recombinant CYP3A4, Luciferin-PPXE luminescence; series mostly up to 57.1 µM; further: nearly all actives have a fitted effect of over 50% in size; further: potency means the concentration at half of the fitted maximal effect
# Chain of Cytochrome P450 3A4 (Homo sapiens) (P08684 whole entry, looked up): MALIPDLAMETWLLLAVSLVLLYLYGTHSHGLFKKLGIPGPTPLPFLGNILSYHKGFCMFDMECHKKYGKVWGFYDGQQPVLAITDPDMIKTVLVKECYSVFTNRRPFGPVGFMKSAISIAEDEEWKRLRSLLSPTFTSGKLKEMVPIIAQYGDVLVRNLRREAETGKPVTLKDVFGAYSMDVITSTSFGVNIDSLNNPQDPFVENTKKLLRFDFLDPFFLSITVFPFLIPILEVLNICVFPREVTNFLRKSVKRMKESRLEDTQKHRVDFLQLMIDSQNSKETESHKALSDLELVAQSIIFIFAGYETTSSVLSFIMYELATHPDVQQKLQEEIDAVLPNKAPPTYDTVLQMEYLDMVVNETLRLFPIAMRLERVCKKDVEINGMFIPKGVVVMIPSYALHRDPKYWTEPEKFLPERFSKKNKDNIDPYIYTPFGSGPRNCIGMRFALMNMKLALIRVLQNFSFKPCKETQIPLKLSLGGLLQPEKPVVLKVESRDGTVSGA
# In short: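 20 nM human CYP3A4 with 25 uM Luciferin-PPXE (at KM) in 200 mM KPO4, preincubated 10 min with compound; NADPH regeneration started a 60 min RT reaction. Luciferin detected by luminescence, normalized to 57 uM ketoconazole as full inhibition.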
# [18] = qHTS Assay for Identification of Small Molecule Inducers of Hypoxia Response (AID 2120; active means well fitted curve in the direction sought with a large enough effect in the signal ratio, with a control signal flat, not every such curve was filed as active; the % refers to the signal ratio); conditions: hypoxia response reporter cells, beta-lactamase ratio readout; series mostly up to 104 µM
# In short: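 ME-180 HRE-bla cells plated in Opti-MEM/0.5% dialyzed FBS, rested 4-5 h, then dosed with compound titrations by pin tool. After 17 h at 37 degrees C, CCF4 dye loaded 2.5 h at RT; 460/530 nm ratio gave %Activity and AC50.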
# [19] = qHTS assay for small molecule agonists of the antioxidant response element (ARE) signaling pathway measured by Nrf2-dependant transcriptional activity - cell viability counter screen (AID 720653; active means well fitted curve in the direction sought with a large enough effect in the repeat runs; an effect the other way counts as inactive or inconclusive); conditions: ARE-bla HepG2 viability, CellTiter-Glo ATP luminescence, 16 h; stronger effect = lower value
# In short: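 Cytotoxicity counter screen: intracellular ATP quantified by CellTiter-Glo luminescence in the same ARE-bla HepG2 plates, after 16 h compound exposure and a 2 h beta-lactamase substrate step.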
# [20] = qHTS assay for cell viability of HEK293 cells (AID 743288); conditions: ATP luminescence (CellTiter-Glo), 18 h; max response: stronger effect = lower value; further: nearly all actives have a fitted effect of over 50% in size
# In short: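 HEK293 parental, 2,000 cells/well; ≥5 h pre-incubation 37 C; pintool compound addition; 18 h, 37 C; CellTiter-Glo 30 min RT; luminescence read.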
# [21] = primary cells of rat origin unless noted
compound,measurement,setting,value
CN=C=S,Potency,[1],> 92 µM (inactive)
same,Potency,[2],> 92 µM (inactive)
same,outcome,[3],inactive
same,"activity change, negative = cytotoxicity",[4],7.36% (inactive)
same,Potency,[5],inactive
same,Potency,[6],inactive
same,"activity change, negative = cytotoxicity",[7]; [21],-2.52% (inactive)
same,outcome,[8],inactive
same,caspase-3 activation,[9],-1.9% (inactive)
same,outcome,[10],inactive
same,outcome,[11],inactive
same,outcome,[12],inactive
same,outcome,[13],inactive
same,outcome,[14],inactive
same,outcome,[15],inactive
same,caspase-3 activation,[16],2.61% (inactive)
same,Potency,[17],inactive
same,outcome,[18],inactive
same,max response,[19],4% (inactive) and -4.66% (inactive)
same,max response,[20],-4.04% (inactive) and -6.57% (inactive)
Cc1ccccc1N,Potency,[1],> 92 µM (inactive)
same,Potency,[2],> 92 µM (inactive)
same,outcome,[3],inactive
same,"activity change, negative = cytotoxicity",[4],-25.3% (inactive) and -5.05% (inactive)
same,Potency,[5],inactive
same,Potency,[6],inactive
same,"activity change, negative = cytotoxicity",[7],-0.93% (inactive)
same,"activity change, negative = cytotoxicity",[7]; primary cells of rat origin,-4.73% (inactive)
same,outcome,[8],inactive
same,caspase-3 activation,[9],11.5% (inactive) and 2.29% (inactive)
same,outcome,[10],inactive
same,outcome,[11],inactive
same,outcome,[12],inactive
same,outcome,[13],inactive
same,outcome,[14],inactive
same,outcome,[15],inactive
same,caspase-3 activation,[16],-5.28% (inactive) and -1.86% (inactive)
same,Potency,[17],inactive and 25.1 µM (active)
same,outcome,[18],inactive
same,max response,[19],-8.44% (inactive) and 1.06% (inactive)
same,max response,[20],-10.9% (inactive) and 0.49% (inactive)
CCC[CH2][Sn]([Cl])([Cl])[Cl],Potency,[1],> 92 µM (inactive)
same,Potency,[2],> 92 µM (inactive)
same,outcome,[3],inactive
same,"activity change, negative = cytotoxicity",[4],-25.6% (inactive)
same,Potency,[5],inactive
same,Potency,[6],inactive
same,"activity change, negative = cytotoxicity",[7]; [21],-9.62% (inactive)
same,outcome,[8],inactive
same,caspase-3 activation,[9],1.34% (inactive)
same,outcome,[10],inactive
same,outcome,[11],inactive
same,outcome,[12],inactive
same,outcome,[13],inactive
same,outcome,[14],inactive
same,outcome,[15],inactive
same,caspase-3 activation,[16],0.958% (inactive)
same,Potency,[17],inactive
same,outcome,[18],inactive
same,max response,[19],-3.93% (inactive) and 8.73% (inactive)
same,max response,[20],9.1% (inactive) and -10.4% (inactive)
c1nc[nH]n1,Potency,[1],> 92 µM (inactive)
same,Potency,[2],> 92 µM (inactive)
same,outcome,[3],inactive
same,"activity change, negative = cytotoxicity",[4],-5.84% (inactive)
same,Potency,[5],inactive
same,Potency,[6],inactive
same,"activity change, negative = cytotoxicity",[7]; [21],-1.05% (inactive)
same,outcome,[8],inactive
same,caspase-3 activation,[9],0.542% (inactive)
same,outcome,[10],inactive
same,outcome,[11],inactive
same,outcome,[12],inactive
same,outcome,[13],inactive
same,outcome,[14],inactive
same,outcome,[15],inactive
same,caspase-3 activation,[16],-1.83% (inactive)
same,outcome,[18],inactive
same,max response,[19],12.8% (inactive)
same,max response,[20],-0.284% (inactive)
